{
  "source": "ChEMBL document CHEMBL4513216",
  "about": "“Probing the Open Global Health Chemical Diversity Library for Multistage-Active Starting Points for Next-Generation Antimalarials” (ACS Infect Dis, 2020)",
  "note": "Screen size: about 69,000 compounds; about 8,600 (12%) showed an effect of 50% or more. This excerpt belongs to a sample that is enriched for strong results.",
  "data": [
    {"system": "Plasmodium berghei", "assay": "Screen against P. berghei liver stage (PbLuc), transformed with Luciferase, at 10uM", "type": "functional, HepG2", "settings": "tested at 10 uM", "units": {"INHIBITION": "%"}, "values": [
      {"smiles": "CCCNC(=O)CN1CCN(c2nc(CC)ns2)CC1", "INHIBITION": -23.2},
      {"smiles": "Cn1cccc1C(=O)N1CCCC1c1ccc(CN2CCOCC2)cn1", "note": "(stereo unspecified)", "INHIBITION": 13.7375},
      {"smiles": "CN(CCn1nc2ccccn2c1=O)CC(=O)N(C)C1CCCCC1", "INHIBITION": -111},
      {"smiles": "COc1ccccc1CC(=O)N1CCCC(n2nc(C)cc2C)C1", "note": "(stereo unspecified)", "INHIBITION": 27.1},
      {"smiles": "O=C(NCC(CO)Cc1ccc(Cl)cc1)c1ccncc1Cl", "note": "(stereo unspecified)", "INHIBITION": 5.21},
      {"smiles": "CCn1nc2c(cc1=O)CN(Cc1nc(N)c3ccccc3n1)CC2", "INHIBITION": 15.8},
      {"smiles": "CC(C)(C)[S+]([O-])CCNC(=O)c1csc(NC2CC2)n1", "note": "(stereo unspecified)", "INHIBITION": -12.1},
      {"smiles": "CN1CCOCC12CCN(Cc1ccoc1)CC2", "INHIBITION": -13.2},
      {"smiles": "CC(=O)N1Cc2cnc(C(C)(C)C)nc2C1", "INHIBITION": 19.8},
      {"smiles": "O=C1COC2(CCN(c3ncccn3)CC2)CN1", "INHIBITION": 70},
      {"smiles": "Cc1cc(NCc2cc3n(n2)CCCN(C(=O)C2CCC2)C3)ncn1", "INHIBITION": -2.46},
      {"smiles": "CN1CC[C@@H]2[C@@H]1CCN2Cc1ccc2c(c1)OCO2", "INHIBITION": 35.8},
      {"smiles": "CCOC(=O)CNC(=O)N1CCCC(CNC(=O)c2ccco2)C1", "note": "(stereo unspecified)", "INHIBITION": 3.73},
      {"smiles": "CCc1nccn1-c1cccc(C2CCN(C(=O)COC)CC2)n1", "INHIBITION": 20.8},
      {"smiles": "Cc1nccn1-c1ccc(NC(=O)C2CCCN2CC2CC2)cc1", "note": "(stereo unspecified)", "INHIBITION": 55.4},
      {"smiles": "COc1ccc(OC)c(-c2nc(CN(C)Cc3nonc3C)c(C)o2)c1", "INHIBITION": -28},
      {"smiles": "CS(=O)(=O)c1cn[nH]c1C1CCCN(C(=O)Cn2cccn2)C1", "note": "(stereo unspecified)", "INHIBITION": 2.71},
      {"smiles": "COc1ccc([C@@H]2NC(=O)N[C@H]3OCCC[C@H]32)cc1", "INHIBITION": 42.1},
      {"smiles": "OCCCN1CCc2[nH]nc(C(c3ccccc3)c3ccccc3)c2C1", "INHIBITION": 18.7},
      {"smiles": "CC(C(=O)NCC1CCN(c2ccncc2)CC1)S(C)(=O)=O", "note": "(stereo unspecified)", "INHIBITION": -7.94},
      {"smiles": "CC(O)CN1CCN(C(=O)c2cn(-c3ccccc3Cl)nn2)CC1", "note": "(stereo unspecified)", "INHIBITION": -9.67},
      {"smiles": "CN(CC(=O)N1CCCC1c1noc(C2CC2)n1)Cc1ccccc1", "note": "(stereo unspecified)", "INHIBITION": 23.7},
      {"smiles": "CCCS(=O)(=O)NCC(O)c1c(Cl)cccc1Cl", "note": "(stereo unspecified)", "INHIBITION": 0.87},
      {"smiles": "Cc1ccc(NS(=O)(=O)c2cnn(Cc3ccccc3)c2)c(C(=O)O)c1", "INHIBITION": 51.6},
      {"smiles": "CCC(C)NC(=O)c1ccn(COc2ccccc2Cl)n1", "note": "(stereo unspecified)", "INHIBITION": 34.2},
      {"smiles": "CC(C)Nc1nc2c(c(N(C)C)n1)CCN(Cc1nccn1C)CC2", "INHIBITION": 21.7},
      {"smiles": "Cc1ccc(S(=O)(=O)NC(=O)c2cccc3c2OCCO3)c(C)c1", "INHIBITION": 23.7},
      {"smiles": "CN1C(=O)COc2ccc(C(=O)Cn3cnc4ccsc4c3=O)cc21", "INHIBITION": 47.9},
      {"smiles": "CCNc1nc(C(=O)N(C)Cc2nc(CC)no2)cs1", "INHIBITION": 53.4},
      {"smiles": "Cc1cnc(N2CCOC(C(=O)NCc3ccccc3)C2)s1", "note": "(stereo unspecified)", "INHIBITION": 12.8},
      {"smiles": "Cc1ncc(-c2ccnc(NCCc3ccc(F)cc3)n2)c(=O)[nH]1", "INHIBITION": 72.3},
      {"smiles": "O=C(NCCc1ccn(-c2ccccc2)n1)N1CCC1", "INHIBITION": 26.9},
      {"smiles": "O=C(CN1CCCC(c2ccn[nH]2)C1)Nc1nc2c(s1)CCCC2", "note": "(stereo unspecified)", "INHIBITION": 86.9},
      {"smiles": "COCC(=O)NCCc1nc(N(C)C)ncc1-c1ccncc1", "INHIBITION": 14.325},
      {"smiles": "Cc1cncnc1C1CCN(C(=O)C2(C)CCCCN2C)CC1", "note": "(stereo unspecified)", "INHIBITION": 1.45},
      {"smiles": "Cc1nn(CCO)c(C)c1CNCc1cccnc1N(C)C", "INHIBITION": 19.2},
      {"smiles": "NCCn1nc(C2CCN(Cc3ccccc3Cl)C2)c2nccnc21", "note": "(stereo unspecified)", "INHIBITION": -49},
      {"smiles": "Cc1nc(C2CCCN(C(=O)c3cnc(C)s3)C2)no1", "note": "(stereo unspecified)", "INHIBITION": -38},
      {"smiles": "O=C(C1SCCc2ccccc21)N1CCC(O)CC1", "note": "(stereo unspecified)", "INHIBITION": 50.8},
      {"smiles": "O=C(NC1CC1)c1cnc2n1CCCC2", "INHIBITION": -40.6},
      {"smiles": "C[C@@H]1CN(C(=O)CCCN2CCCC2)CC[C@@]1(O)C1CCOCC1", "INHIBITION": 10.6},
      {"smiles": "CCc1nc(C2CCCN(C(=O)c3cc(C(C)C)[nH]n3)C2)no1", "note": "(stereo unspecified)", "INHIBITION": 21.6},
      {"smiles": "Cc1cc(-c2cnc(N(C)C)nc2C2CCCCN2C(=O)C2CC2)on1", "note": "(stereo unspecified)", "INHIBITION": -11.59},
      {"smiles": "C[C@@H]1C(=O)NC[C@H]2CN(Cc3ccsc3)C[C@H]21", "INHIBITION": 27.4},
      {"smiles": "CCn1nc(C)c(CNC(=O)c2nnc3ccc(Cl)cc3n2)c1C", "INHIBITION": 73.1},
      {"smiles": "O=C(c1ccccn1)N1C[C@@H](OCc2cccnc2)[C@H]2OCCC[C@@H]21", "INHIBITION": -21.1},
      {"smiles": "CCNC(=O)CN(CC)C(=O)Cc1csc(C(C)C)n1", "INHIBITION": 81.6},
      {"smiles": "O=C(Nc1ncn(CC(=O)N2CCCCCC2)n1)C1CCCC1", "INHIBITION": 2.7},
      {"smiles": "CC1CCC(C(=O)N2CCC(n3cc(C4(O)CCCC4)nn3)CC2)CC1", "note": "(stereo unspecified)", "INHIBITION": 47.4},
      {"smiles": "CSCCC(C)(O)CNS(=O)(=O)Cc1cccc(C)c1", "note": "(stereo unspecified)", "INHIBITION": 17},
      {"smiles": "CC(C)[C@H](CO)Nc1nccc(-c2c[nH]nc2-c2ccncc2)n1", "INHIBITION": -31.5},
      {"smiles": "COc1ccccc1C1CNCCN1C(=O)c1ccc(F)cc1", "note": "(stereo unspecified)", "INHIBITION": 15.5},
      {"smiles": "O=C(O)c1ccccc1C1CCN(C2CCN(c3ccccc3)CC2)C1", "note": "(stereo unspecified)", "INHIBITION": 35.1},
      {"smiles": "Cc1nc(CN2C[C@@H]3CN(C(=O)c4cccn4C)C[C@@H]3C2)cs1", "INHIBITION": 16.1},
      {"smiles": "Cc1nc(CN2CCCC2c2c(C)nn(C)c2Cl)oc1C", "note": "(stereo unspecified)", "INHIBITION": 18.2},
      {"smiles": "CC(CN1CCC2(CC1)N=C(c1cccnc1)NC2=O)c1ccccc1", "note": "(stereo unspecified)", "INHIBITION": 70.1},
      {"smiles": "O=C(NCC1CCN(Cc2cc3ccccc3[nH]2)C1)c1ccsc1", "note": "(stereo unspecified)", "INHIBITION": 40.8},
      {"smiles": "O=C([C@@H]1CC[C@@H]2[C@@H](CCN2c2ccncn2)O1)N1CCCCO1", "INHIBITION": 5.68},
      {"smiles": "CCC(C)NC(=O)CS(=O)(=O)Cc1cc(Cl)c2c(c1)OCCCO2", "note": "(stereo unspecified)", "INHIBITION": -58.7},
      {"smiles": "Cc1nc(C(=O)NC2CCN(CCOc3ccc(Br)cc3)CC2)cs1", "INHIBITION": 85.4},
      {"smiles": "CCN(CC1COc2ccccc2O1)C(=O)C1=NN(C)C(=O)CC1", "note": "(stereo unspecified)", "INHIBITION": 50.8},
      {"smiles": "CC1N(c2cnn(C)c2)C(=O)COC12CCN(Cc1ccco1)CC2", "note": "(stereo unspecified)", "INHIBITION": 16.6},
      {"smiles": "CCC(C(=O)NC1CCCC1)n1ccc2ncccc2c1=O", "note": "(stereo unspecified)", "INHIBITION": -13.2},
      {"smiles": "O=C(Nc1ccccn1)c1csc(NC2CCCC2)n1", "INHIBITION": -32.8},
      {"smiles": "O=C(O)c1cc2c(nc1N1CCCC1)CCN(C1CCOCC1)CC2", "INHIBITION": -15.3},
      {"smiles": "Cc1ccccc1N1CCN(C(=O)c2cnc(N(C)C)nc2C)C(C)C1", "note": "(stereo unspecified)", "INHIBITION": 25.8}
    ]}
  ]
}
